Our source for the z-score and composite z-score values is PubChem BioAssay.

The nature of experiment [1]: optical density shifts of acrAB sulA E. coli – strain DRC41, OD650, 48 h, E. coli filamentation inducer project, primary screen (AID 1152).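 Further: E. coli MC1000 strain DRC41 lacking acrAB efflux pump and sulA.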 The note with it: higher = more signal, called active from +8 up or from −8 down.
The nature of experiment [2]: probe aLefty1 binding on compound microarray – biochemical, small-molecule microarray, 635/667 nm fluorescence, primary screen (AID 1153).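 Further: score merges spot fluorescence with signal-to-noise ratio from the scanned slide images.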 The note with it: higher = more signal.
Experiment [3] can be described thus: plasmodial surface anion channel blockers, osmotic lysis – cell-based, P. falciparum Indochina, OD700, 1 h, primary screen (AID 1154). The note with it: P. falciparum Indochina infected RBC osmotic lysis, higher = more signal, called active from +8 up or from −8 down.
Experiment [4] can be described thus: plasmodial surface anion channel blockers, osmotic lysis – cell-based, P. falciparum Indochina, OD700, 2 h, primary screen (AID 1155).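 Further: lysis reports solute entry through the parasite surface anion channel PSAC.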 The note with it: P. falciparum Indochina infected erythrocytes, higher = more signal, called active from +8 up or from −8 down.
Experiment [5] in a line: changes in parasitized red cell lysis, either direction – P. falciparum Indochina, OD700, 3 h, PSAC antagonist project, primary screen (AID 1156). The note with it: P. falciparum-infected erythrocytes, osmotic lysis, higher = more signal, called active from +8 up or from −8 down.
The nature of experiment [6]: plasmodial surface anion channel blockers, osmotic lysis – cell-based, P. falciparum Indochina, OD700, 18 h, primary screen (AID 1157). The note with it: P. falciparum Indochina infected erythrocytes, osmotic lysis OD700, 18 h; higher = more signal, called active from +8 up or from −8 down.
The nature of experiment [7]: S6 kinase pathway phospho-S6 level changes – cell-based, A549, cytoblot, luminescence, serum-stimulated, primary screen (AID 1158).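 Further: serum-stimulated A549 lung adenocarcinoma cells; signal is phosphorylated S6 detected by cytoblot immunostaining with HRP secondary.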 The note with it: 5 h, higher = more signal.
Experiment [8] deals with NADPH oxidase 2 (Homo sapiens) (UniProt P04839). Nature of the experiment: compounds shifting NOX2 Amplex Red fluorescence – cell-based, HEK293-NOX2, PMA-stimulated, NOX inhibitor project, primary screen (AID 1159). Further: test concentration not given here. The note with it: 45 min, higher = more signal, called active from +8 up or from −8 down.
The target in experiment [9] is NADPH oxidase 4 (Homo sapiens) (UniProt Q9NPH5). Nature of the experiment: compounds shifting NOX4 Amplex Red fluorescence – cell-based, HEK293-NOX4, tetracycline-induced, NOX inhibitor project, primary screen (AID 1160). The note with it: HEK293-NOX4, Amplex Red H2O2 fluorescence, 45 min; higher = more signal, called active from +8 up or from −8 down.
Experiment [10] addresses NADPH oxidase 5 (Homo sapiens) (UniProt Q96PH1). Nature of the experiment: compounds shifting NOX5 Amplex Red fluorescence – cell-based, HEK293-NOX5, NOX inhibitor project, primary screen (AID 1161). The note with it: HEK293-NOX5, ionomycin, 45 min, higher = more signal.
A short description of experiment [11]: compound effects on lung adenocarcinoma cell viability – A549, calcein-AM fluorescence, 48 h, basal, profiling panel (AID 1162). Further: test concentration not given here. The note with it: higher = more signal.
Experiment [12] can be described thus: compound effects on differentiated 3T3-L1 adipocyte viability – cell-based, 3T3-L1 adipocytes, calcein-AM fluorescence, 48 h, basal, profiling panel (AID 1163). Further: test concentration not given here. The note with it: 3T3-L1 adipocytes viability, higher = more signal.
The nature of experiment [13]: compound effects on hepatocellular carcinoma cell viability – HepG2, calcein-AM fluorescence, 48 h, basal, profiling panel (AID 1164). Further: test concentration not given here. The note with it: higher = more signal.
Experiment [14] in a line: compound effects on multiple myeloma cell viability – MM1S, calcein-AM fluorescence, 48 h, basal, profiling panel (AID 1165).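 Further: viability of MM1S multiple myeloma cells under basal unstimulated conditions; test concentration not given here.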 The note with it: higher = more signal.
Experiment [15] in a line: calcein-AM signal in unstimulated myeloma cells – cell-based, calcein-AM fluorescence, 48 h, PK04 Diversity Set, profiling panel (AID 1166).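 Further: cells grown under basal conditions without added stimulus; test concentration not given here.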 The note with it: RPMI8226 myeloma viability, higher = more signal.
A short description of experiment [16]: JC-1 mitochondrial signal, unstimulated HepG2 cells – cell-based, JC-1 fluorescence, 24 h, 100 nL compound, profiling panel (AID 1167). Further: test concentration not given here. The note with it: HepG2 mitochondrial potential, higher = more signal.
Experiment [17] in a line: JC-1 mitochondrial signal, unstimulated adipocytes – cell-based, JC-1 fluorescence, 3T3-L1 adipocytes, 24 h, 100 nL compound, profiling panel (AID 1168). Further: test concentration not given here. The note with it: JC-1 mitochondrial fluorescence, higher = more signal, called active from +8 up or from −8 down.
The nature of experiment [18]: JC-1 mitochondrial signal, unstimulated myeloma cells – cell-based, JC-1 fluorescence, RPMI8226, 24 h, 100 nL compound, profiling panel (AID 1169). Further: test concentration not given here. The note with it: JC-1 mitochondrial potential fluorescence, higher = more signal.
A short description of experiment [19]: JC-1 mitochondrial signal, unstimulated MM1S myeloma – cell-based, JC-1 fluorescence, 24 h, 100 nL compound, profiling panel (AID 1170). Further: test concentration not given here. The note with it: MM1S mitochondrial potential, higher = more signal.
The nature of experiment [20]: resazurin metabolic signal in A549 cells – cell-based, resazurin fluorescence, 24 h, PK04 Diversity Set, profiling panel (AID 1171). Further: test concentration not given here. The note with it: A549 viability, higher = more signal, called active from +8 up or from −8 down.

The structures appear in SMILES notation. Activity calls are given as the source filed them.

Chain of NADPH oxidase 5 (Homo sapiens) (Q96PH1 whole entry, looked up): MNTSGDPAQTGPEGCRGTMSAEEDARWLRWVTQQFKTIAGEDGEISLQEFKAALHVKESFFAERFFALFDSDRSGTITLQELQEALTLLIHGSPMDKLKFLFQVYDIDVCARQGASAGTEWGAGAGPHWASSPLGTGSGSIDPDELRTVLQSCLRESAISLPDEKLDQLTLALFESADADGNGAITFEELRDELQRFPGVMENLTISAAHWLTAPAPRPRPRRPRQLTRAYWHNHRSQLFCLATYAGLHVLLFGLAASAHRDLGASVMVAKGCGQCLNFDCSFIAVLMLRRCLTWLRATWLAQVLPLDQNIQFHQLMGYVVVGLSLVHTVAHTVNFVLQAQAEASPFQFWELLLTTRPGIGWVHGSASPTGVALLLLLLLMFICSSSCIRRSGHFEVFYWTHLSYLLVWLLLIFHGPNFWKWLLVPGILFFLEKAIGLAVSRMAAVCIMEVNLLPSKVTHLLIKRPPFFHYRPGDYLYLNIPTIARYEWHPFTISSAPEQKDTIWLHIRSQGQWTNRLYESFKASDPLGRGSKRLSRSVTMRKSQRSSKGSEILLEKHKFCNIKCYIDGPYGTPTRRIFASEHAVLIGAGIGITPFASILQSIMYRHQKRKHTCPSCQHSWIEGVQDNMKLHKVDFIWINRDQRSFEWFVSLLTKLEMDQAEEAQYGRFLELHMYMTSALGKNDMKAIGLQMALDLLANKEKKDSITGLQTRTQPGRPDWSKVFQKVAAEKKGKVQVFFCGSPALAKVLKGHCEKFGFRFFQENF
Chain of NADPH oxidase 4 (Homo sapiens) (Q9NPH5 whole entry, looked up): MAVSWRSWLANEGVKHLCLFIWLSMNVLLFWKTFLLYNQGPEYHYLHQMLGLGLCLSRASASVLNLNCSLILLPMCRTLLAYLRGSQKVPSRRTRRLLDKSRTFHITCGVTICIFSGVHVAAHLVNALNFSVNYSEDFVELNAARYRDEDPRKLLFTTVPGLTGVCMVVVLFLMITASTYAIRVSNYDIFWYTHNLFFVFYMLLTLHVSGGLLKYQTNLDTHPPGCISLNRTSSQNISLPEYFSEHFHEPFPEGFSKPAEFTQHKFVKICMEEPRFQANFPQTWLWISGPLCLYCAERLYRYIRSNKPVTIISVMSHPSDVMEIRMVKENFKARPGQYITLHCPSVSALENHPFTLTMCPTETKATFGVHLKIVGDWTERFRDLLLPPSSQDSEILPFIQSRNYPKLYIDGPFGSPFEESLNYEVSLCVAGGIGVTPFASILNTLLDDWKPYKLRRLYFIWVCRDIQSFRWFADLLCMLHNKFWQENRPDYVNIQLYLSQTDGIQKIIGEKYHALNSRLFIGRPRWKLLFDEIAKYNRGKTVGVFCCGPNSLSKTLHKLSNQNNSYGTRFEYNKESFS
Chain of NADPH oxidase 2 (Homo sapiens) (P04839 whole entry, looked up): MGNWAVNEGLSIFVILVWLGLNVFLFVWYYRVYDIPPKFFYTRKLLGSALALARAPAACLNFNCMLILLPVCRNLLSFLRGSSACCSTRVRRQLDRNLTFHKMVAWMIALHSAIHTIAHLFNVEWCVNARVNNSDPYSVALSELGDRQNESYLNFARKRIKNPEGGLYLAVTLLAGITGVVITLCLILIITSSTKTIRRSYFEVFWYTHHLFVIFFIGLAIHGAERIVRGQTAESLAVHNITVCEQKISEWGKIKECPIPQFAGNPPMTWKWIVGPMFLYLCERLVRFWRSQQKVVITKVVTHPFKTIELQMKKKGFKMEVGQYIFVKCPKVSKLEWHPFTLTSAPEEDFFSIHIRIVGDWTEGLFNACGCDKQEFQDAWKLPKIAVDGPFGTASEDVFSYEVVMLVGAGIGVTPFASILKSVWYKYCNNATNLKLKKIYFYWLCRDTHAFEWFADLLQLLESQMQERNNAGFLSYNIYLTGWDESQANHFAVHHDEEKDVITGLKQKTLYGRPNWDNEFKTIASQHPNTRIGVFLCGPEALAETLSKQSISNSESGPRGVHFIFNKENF

For `CC(C)NC(=O)[C@@]1(C)c2ccccc2C(=O)N(Cc2ccc(OC(F)(F)F)cc2)[C@H]1c1ccc(CO)cc1`, the z-score was -0.362 (inactive) in experiment [1]; 2.96 (inactive) in experiment [3]; 0.857 (inactive) in experiment [4]; 1.89 (inactive) in experiment [5]; 0.254 (inactive) in [6]; 0.0795 in experiment [7]. Besides, the z-score was 0.415 (inactive) in [8]; -0.667 (inactive) in [9]; 1.99 in [10]; -0.692 in experiment [11]; 1.08 in experiment [12]; 0.0903 in [13]. For the same compound, the z-score in experiment [14] is -0.0831; in experiment [15], -0.676; in experiment [16], 2.05; in experiment [17], -0.682 (inactive); in experiment [18] it was -0.547; in experiment [19] it was -1.67. Moreover, in experiment [20], the z-score is -0.0752 (inactive). The compound also came in with a composite z-score in [2] of 0.0004.

Turning to `COc1ccc([Si](C)(C)[C@@H]2[C@@H](CCO)O[C@]3(C(=O)N(Cc4cccc(NC(=O)[C@H](C)O)c4)c4ccccc43)[C@H]2C)cc1`, the z-score in experiment [1] is -1.19 (inactive); in [3], 9.14 (active); in [4], 2.91 (inactive); in experiment [5] it was -1.04 (inactive); in experiment [6] it was 1.35 (inactive); in [7], -0.472. Further, the z-score in experiment [8] is -0.881 (inactive); in [9] it was 0.436 (inactive); in experiment [10], -0.256; in experiment [11], -3.78; in [12] it was -0.578; in experiment [13], -4.53. Further, the z-score in experiment [14] is -2.88; in experiment [15], -4.36; in experiment [16] it was -1.37; in [17], 1.5 (inactive); in experiment [18] it was -1.06; in experiment [19] it was -2.24. Further, the z-score in experiment [20] was -5.11 (inactive). In experiment [2], the composite z-score is 0.286.

As for `COCC(=C=CC[C@H](O)c1ccc(CO)o1)CCO`, the z-score in experiment [1] is -0.434 (inactive); in [3], 0.811 (inactive); in experiment [4] it was 0.0508 (inactive); in experiment [5], -0.148 (inactive); in experiment [6], -0.159 (inactive); in experiment [7], -0.992. Also, the z-score in experiment [8] was 0.249 (inactive); in [9], -0.177 (inactive); in [10], -0.224; in experiment [11], 0.0135; in experiment [12], -0.651; in experiment [13] it was 0.676. The z-score in experiment [14] is -0.558; in experiment [15], 0.368; in experiment [16], -0.649; in experiment [17] it was -0.0348 (inactive); in experiment [18] it was -0.495; in experiment [19], 0.363. For the same compound, in experiment [20], the z-score was -0.0239 (inactive). The composite z-score in experiment [2] is -0.198.

For the compound `CCCCN1CC=CC23O[C@@H]4/C=C\CCCOC(=O)C4[C@H]2C(=O)N(CCO)[C@@H]3C1=O` (stereo not given in full), the z-score in experiment [1] is 1.18 (inactive); in [3] it was 0.978 (inactive); in experiment [4] it was 1.05 (inactive); in [5] it was 0.504 (inactive); in experiment [6], 0.628 (inactive); in experiment [7] it was -0.246. The z-score is 1.28 (inactive) in experiment [8]; 0.314 (inactive) in experiment [9]; 1.5 in experiment [10]; -0.129 in experiment [11]; 1.63 in [12]; -0.0509 in experiment [13]. In addition, the z-score in experiment [14] is 1.04; in [15] it was -0.711; in experiment [16], -0.415; in experiment [17] it was 0.0794 (inactive); in experiment [18], 0.378; in [19], 1.39. Also, the z-score in [20] is -0.688 (inactive). Further, in experiment [2], the composite z-score is -0.297.

Regarding `CCOC(=O)C1=C[C@@H](C(C)(C)C)N(S(=O)(=O)c2ccc(C)cc2)[C@H]1c1cccc2ccccc12`, the z-score is -1.11 (inactive) in [1]; 0.564 (inactive) in experiment [3]; 0.849 (inactive) in [4]; 0.31 (inactive) in [5]; 0.193 (inactive) in [6]; -0.674 in experiment [7]. In addition, the z-score is -0.527 (inactive) in experiment [8]; 0.13 (inactive) in experiment [9]; 0.139 in [10]; -1.35 in experiment [11]; -0.15 in experiment [12]; -1.62 in [13]. Also, the z-score is -0.205 in experiment [14]; -2.97 in experiment [15]; 3.37 in experiment [16]; 0.348 (inactive) in [17]; -0.919 in [18]; -0.541 in experiment [19]. In experiment [20], the z-score was 0.828 (inactive). In addition, the composite z-score in [2] was 0.0927.
